Results as given in PubChem BioAssay (NCI).
About 79,000 compounds went through this panel and 15% of them were active in at least one assay; those are over-represented in the sample as a whole. A number with no mark means an inactive call. The source made the active and inactive calls. No stated cut-off is given here; in the data, active means growth inhibition above about 70%; inactive means the rest.

How the values were obtained:
[1] = NCI Yeast Anticancer Drug Screen. Data for the rad52 strain (AID 147);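 further: 0% = growth of vehicle-treated control cultures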; settings: S. cerevisiae rad52 mutant growth inhibition, active compounds read high
How it was run: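 Inhibition of yeast growth, referenced to vehicle controls, was the measured output for a strain with defective DNA damage repair.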

[2] = NCI Yeast Anticancer Drug Screen. Data for the wt1 strain (AID 149);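 further: 0% = growth of vehicle-treated wt1 cultures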; settings: S. cerevisiae wt1 strain (SPY 50644) growth inhibition, active compounds read high
How it was run: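 Readout: yeast growth inhibition, normalised to vehicle controls, in the wt1 strain exposed to test compounds.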

[3] = NCI Yeast Anticancer Drug Screen. Data for the rad50EPP+ strain (AID 151);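 further: 0% = growth of vehicle-treated control cultures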; settings: S. cerevisiae rad50 mutant strain, active compounds read high
How it was run: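 Genetically defined yeast (rad50EPP+, DNA damage repair alteration) is grown with compound, and inhibition of growth is expressed relative to vehicle-treated controls.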

[4] = NCI Yeast Anticancer Drug Screen. Data for the mgt1 strain (AID 153); settings: S. cerevisiae mgt1 mutant growth inhibition, active compounds read high
How it was run: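 In the mgt1 strain, test compounds were added and growth inhibition was determined relative to vehicle-treated controls.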

[5] = NCI Yeast Anticancer Drug Screen. Data for the rad50 strain (AID 155);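 further: 0% = growth of vehicle-only cultures of the same strain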; settings: S. cerevisiae rad50 strain growth inhibition, active compounds read high
How it was run: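 Compounds were tested on a yeast strain with an engineered DNA damage repair alteration; the reported value is growth inhibition normalised to vehicle treatment.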

[6] = NCI Yeast Anticancer Drug Screen. Data for the mec2-1 strain (AID 157); settings: S. cerevisiae mec2-1 strain, active compounds read high
How it was run: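 Each compound was tested on mec2-1 yeast, a strain altered in DNA damage repair or cell cycle control. Growth inhibition is reported relative to vehicle.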

[7] = NCI Yeast Anticancer Drug Screen. Data for the rad14 strain (AID 159);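 further: 0% = growth of vehicle-treated control cultures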; settings: S. cerevisiae rad14 strain growth inhibition, active compounds read high
How it was run: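 Compound-treated yeast with a defined DNA-repair lesion; growth inhibition normalised to vehicle-treated cultures.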

[8] = NCI Yeast Anticancer Drug Screen. Data for the sgs1 mgt1 strain (AID 161);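 further: 0% = growth of cultures given vehicle only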; settings: S. cerevisiae sgs1 mgt1 strain, active compounds read high
How it was run: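 Genetically altered yeast, compound exposure, growth inhibition relative to vehicle.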

[9] = NCI Yeast Anticancer Drug Screen. Data for the CLN2oe strain (AID 163);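 further: 0% = growth of vehicle-only control cultures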; settings: S. cerevisiae CLN2oe strain, active compounds read high
How it was run: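 First, the altered yeast strain was treated with each compound; second, its growth was measured; finally, inhibition was derived by comparison with vehicle controls.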

[10] = NCI Yeast Anticancer Drug Screen. Data for the cln2 rad14 strain (AID 165);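 further: 0% = growth equal to vehicle treated cultures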; settings: S. cerevisiae cln2 rad14 strain, active compounds read high
How it was run: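 Test compounds were added to cln2 rad14 yeast cultures; inhibition of growth was then determined by comparison with vehicle treatment.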

[11] = NCI Yeast Anticancer Drug Screen. Data for the bub3 strain (AID 167); settings: S. cerevisiae bub3 mutant strain, active compounds read high
How it was run: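 Growth of a checkpoint-deficient yeast mutant is measured after compound exposure. Values represent inhibition relative to vehicle.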

[12] = NCI Yeast Anticancer Drug Screen. Data for the wt2 strain (AID 169);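 further: 0% = growth of vehicle-treated yeast cultures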; settings: S. cerevisiae wt2 strain growth inhibition, active compounds read high
How it was run: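 The panel's yeast strains carry defined changes in DNA repair or cell cycle genes. Each strain is grown with compound, and growth loss is scored relative to vehicle.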

[13] = NCI Yeast Anticancer Drug Screen. Data for the mlh1 strain (AID 171);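 further: 0% = growth of vehicle-treated control cultures of the same strain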; settings: S. cerevisiae mlh1 strain growth inhibition, active compounds read high
How it was run: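 Inhibition values reflect reduced yeast growth in the presence of compound, referenced to vehicle controls, using a strain chosen for its alteration in DNA repair or cell cycle control.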

[14] = NCI Yeast Anticancer Drug Screen. Data for the sgs1 strain (AID 173);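 further: 0% = growth of vehicle-only control cultures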; settings: S. cerevisiae sgs1 mutant, active compounds read high
How it was run: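 Vehicle-treated cultures served as reference for growth inhibition of a yeast strain altered in DNA damage repair or cell cycle control after compound exposure.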

[15] = NCI Yeast Anticancer Drug Screen. Data for the mlh1 rad18 strain (AID 175); settings: S. cerevisiae mlh1 rad18 strain growth inhibition, active compounds read high
How it was run: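 Inhibition values reflect reduced growth of mutant yeast versus vehicle-treated controls following compound exposure; the mutations affect DNA damage repair.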

[16] = NCI Yeast Anticancer Drug Screen. Data for the rad18 strain (AID 177); settings: S. cerevisiae rad18 mutant growth inhibition, active compounds read high
How it was run: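 Steps: expose repair-mutant yeast to compound; measure growth; express as inhibition relative to vehicle control.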

[17] = at 5.0 µM (retest, dose inferred, filed as 0.5)
[18] = at 50.0 µM (retest, dose inferred, filed as 5.0)

Cc1nc2ccc(N=NN(C)C)cc2[nH]1
growth inhibition ([1]; at 1.2 µM): 11%
growth inhibition ([1]; at 3.7 µM): 8%
growth inhibition ([1]; at 11.0 µM): 3%
growth inhibition ([1]; at 33.0 µM): 72% (active)
growth inhibition ([1]; at 100.0 µM): 97% (active)
growth inhibition ([2]; at 1.2 µM): 13%
growth inhibition ([2]; at 3.7 µM): 6%
growth inhibition ([2]; at 11.0 µM): 7%
growth inhibition ([2]; at 33.0 µM): 25%
growth inhibition ([2]; at 100.0 µM): 98% (active)
growth inhibition ([3]; at 1.2 µM): 13%
growth inhibition ([3]; at 3.7 µM): 14%
growth inhibition ([3]; at 11.0 µM): 8%
growth inhibition ([3]; at 33.0 µM): 51%
growth inhibition ([3]; at 100.0 µM): 98% (active)
growth inhibition ([4]; at 1.2 µM): 2%
growth inhibition ([4]; at 3.7 µM): 3%
growth inhibition ([4]; at 11.0 µM): 15%
growth inhibition ([4]; at 33.0 µM): 99% (active)
growth inhibition ([4]; at 100.0 µM): 99% (active)
growth inhibition ([5]; at 1.2 µM): 22%
growth inhibition ([5]; at 3.7 µM): 16%
growth inhibition [5, 17]: -3%
growth inhibition ([5]; at 11.0 µM): 15%
growth inhibition ([5]; at 33.0 µM): 83% (active)
growth inhibition [5, 18]: 97% (active)
growth inhibition ([5]; at 50.0 µM): 84% (active)
growth inhibition ([5]; at 100.0 µM): 98% (active)
growth inhibition ([6]; at 1.2 µM): 15%
growth inhibition ([6]; at 3.7 µM): 21%
growth inhibition [6, 17]: -9%
growth inhibition ([6]; at 11.0 µM): 20%
growth inhibition ([6]; at 33.0 µM): 98% (active)
growth inhibition [6, 18]: 98% (active)
growth inhibition ([6]; at 50.0 µM): 91.3% (active)
growth inhibition ([6]; at 100.0 µM): 98% (active)
growth inhibition ([7]; at 1.2 µM): 4%
growth inhibition ([7]; at 3.7 µM): 4%
growth inhibition ([7]; at 11.0 µM): 12%
growth inhibition ([7]; at 33.0 µM): 15%
growth inhibition ([7]; at 100.0 µM): 97% (active)
growth inhibition [8, 17]: -6%
growth inhibition [8, 18]: 7%
growth inhibition ([8]; at 50.0 µM): 88.8% (active)
growth inhibition ([9]; at 1.2 µM): 8%
growth inhibition ([9]; at 3.7 µM): 1%
growth inhibition ([9]; at 11.0 µM): 30%
growth inhibition ([9]; at 33.0 µM): 96% (active)
growth inhibition ([9]; at 100.0 µM): 96% (active)
growth inhibition [10, 17]: 8%
growth inhibition [10, 18]: 35%
growth inhibition ([10]; at 50.0 µM): 87.5% (active)
growth inhibition ([11]; at 1.2 µM): -6%
growth inhibition ([11]; at 3.7 µM): -5%
growth inhibition [11, 17]: -19%
growth inhibition ([11]; at 11.0 µM): -2%
growth inhibition ([11]; at 33.0 µM): 97% (active)
growth inhibition [11, 18]: 98% (active)
growth inhibition ([11]; at 50.0 µM): 87.8% (active)
growth inhibition ([11]; at 100.0 µM): 98% (active)
growth inhibition ([12]; at 1.2 µM): -15%
growth inhibition ([12]; at 3.7 µM): 4%
growth inhibition ([12]; at 11.0 µM): 6%
growth inhibition ([12]; at 33.0 µM): 98% (active)
growth inhibition ([12]; at 100.0 µM): 98% (active)
growth inhibition ([13]; at 1.2 µM): 2%
growth inhibition ([13]; at 3.7 µM): 3%
growth inhibition ([13]; at 11.0 µM): 15%
growth inhibition ([13]; at 33.0 µM): 99% (active)
growth inhibition ([13]; at 100.0 µM): 99% (active)
growth inhibition ([14]; at 1.2 µM): 27%
growth inhibition ([14]; at 3.7 µM): 39%
growth inhibition ([14]; at 11.0 µM): 40%
growth inhibition ([14]; at 33.0 µM): 49%
growth inhibition ([14]; at 100.0 µM): 99% (active)
growth inhibition [15, 17]: -7%
growth inhibition [15, 18]: 98% (active)
growth inhibition ([15]; at 50.0 µM): 89% (active)
growth inhibition ([16]; at 1.2 µM): 18%
growth inhibition ([16]; at 3.7 µM): 23%
growth inhibition ([16]; at 11.0 µM): 26%
growth inhibition ([16]; at 33.0 µM): 77% (active)
growth inhibition ([16]; at 100.0 µM): 98% (active)

CC(C)CCCC(C)C1CCC2C3CCC4=CC(=O)/C(=C\O)CC4(C)C3CCC12C (stereo not drawn)
growth inhibition ([1]; at 1.2 µM): 1%
growth inhibition ([1]; at 3.7 µM): 2%
growth inhibition ([1]; at 11.0 µM): 3%
growth inhibition ([1]; at 33.0 µM): 6%
growth inhibition ([1]; at 100.0 µM): 25%
growth inhibition ([2]; at 1.2 µM): 1%
growth inhibition ([2]; at 3.7 µM): 1%
growth inhibition ([2]; at 11.0 µM): 2%
growth inhibition ([2]; at 33.0 µM): 3%
growth inhibition ([2]; at 100.0 µM): 16%
growth inhibition ([3]; at 1.2 µM): 2%
growth inhibition ([3]; at 3.7 µM): -2%
growth inhibition ([3]; at 11.0 µM): -6%
growth inhibition ([3]; at 33.0 µM): -8%
growth inhibition ([3]; at 100.0 µM): -4%
growth inhibition ([4]; at 1.2 µM): -1%
growth inhibition ([4]; at 3.7 µM): 1%
growth inhibition ([4]; at 11.0 µM): 1%
growth inhibition ([4]; at 33.0 µM): 0%
growth inhibition ([4]; at 100.0 µM): 6%
growth inhibition ([5]; at 1.2 µM): 1%
growth inhibition ([5]; at 3.7 µM): 0%
growth inhibition [5, 17]: 5%
growth inhibition ([5]; at 11.0 µM): -2%
growth inhibition ([5]; at 33.0 µM): 0%
growth inhibition [5, 18]: 47%
growth inhibition ([5]; at 50.0 µM): 15.9%
growth inhibition ([5]; at 100.0 µM): 21%
growth inhibition ([6]; at 1.2 µM): -2%
growth inhibition ([6]; at 3.7 µM): -6%
